# Data published in PubChem BioAssay.
# Columns and labels:
# Test in all cases: Peg3 promoter luciferase inhibitors, potency, dose response, cell-based, HeLa, CREF/GAPDH counter-screen panel (AID 624167)
# PEG-3 [1] = molecular target: PEG-3 (UniProt Q6IN02); details: CREF/GAPDH counter-screens; HeLa PEG-Prom luciferase reporter, overnight, run 1, dose range 1, at 100 µM (top of the series) unless noted
# PEG-3 [2] = molecular target: PEG-3 (UniProt Q6IN02); details: CREF/GAPDH counter-screens; HeLa PEG-Prom luciferase reporter, overnight, run 2, dose range 1, at 100 µM (top of the series) unless noted
# Rat fibroblasts (CREF) [3] = details: CREF/GAPDH counter-screens; run 1, dose range 1, at 100 µM (top of the series)
# Rat fibroblasts (CREF) [4] = details: CREF/GAPDH counter-screens; run 2, dose range 1, at 100 µM (top of the series)
# Chain of PEG-3 (Q6IN02 whole entry, looked up): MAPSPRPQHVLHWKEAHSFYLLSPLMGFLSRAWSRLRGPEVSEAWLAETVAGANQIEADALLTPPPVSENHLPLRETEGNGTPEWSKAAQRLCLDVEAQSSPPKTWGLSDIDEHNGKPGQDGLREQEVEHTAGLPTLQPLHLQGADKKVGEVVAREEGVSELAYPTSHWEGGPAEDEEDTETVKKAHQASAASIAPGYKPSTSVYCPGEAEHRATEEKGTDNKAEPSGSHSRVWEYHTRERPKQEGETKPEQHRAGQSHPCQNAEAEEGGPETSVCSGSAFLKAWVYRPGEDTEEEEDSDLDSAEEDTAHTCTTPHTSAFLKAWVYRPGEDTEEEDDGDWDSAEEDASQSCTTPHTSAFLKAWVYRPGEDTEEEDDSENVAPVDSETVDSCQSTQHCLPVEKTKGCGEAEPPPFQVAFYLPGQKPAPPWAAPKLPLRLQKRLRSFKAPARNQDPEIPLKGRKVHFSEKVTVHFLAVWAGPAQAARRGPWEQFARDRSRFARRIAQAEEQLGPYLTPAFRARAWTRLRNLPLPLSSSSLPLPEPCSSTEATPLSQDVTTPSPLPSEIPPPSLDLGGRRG
SMILES,inhibition (PEG-3 [1]),inhibition (PEG-3 [2]),inhibition (Rat fibroblasts (CREF) [3]) [%],inhibition (Rat fibroblasts (CREF) [4]) [%]
CN(C)CCNC(=O)c1sc2nc(-c3ccccc3)cc(C(F)(F)F)c2c1N,102%,102%,–,–
CN(C)CC1CCC/C(=C/c2ccc(Cl)cc2)C1=O (configuration not stated),102%,98.7%,–,–
COc1cccc(CN(C)C(=O)c2cc(-c3cccs3)nc3ccccc23)c1,84%,101%,–,–
COc1ccc(/C=C2/CCCC(CN(C)C)C2=O)cc1 (configuration not stated),99.5%,98.8%,95.5,68.5
O=[N+]([O-])c1cc(Cl)cc(/C=N\Nc2ccccn2)c1O,28.9%,40.5%,–,–
Cn1c(=O)c(C(=O)CCl)c(N)n(Cc2ccccc2)c1=O,102%,97.2%,–,–
OCCN1CCN(C2CCC(c3ccc(F)cc3)c3ccc(F)cc32)CC1 (configuration not stated),102%,101%,–,–
Cc1ccc(N2CC(C(=O)Nc3nccs3)CC2=O)cc1Cl (configuration not stated),99.5%,63.6%,–,–
Cc1ccc(-n2[nH]c(=O)c(-c3ccccn3)c2C)cc1,94.8%,90.3%,86.5,87.2
COc1ccc(-n2cc(-c3ccccc3)c3c(N4CCOCC4)ncnc32)cc1,94.2%,101%,69.3,67.2
O=C(c1ccco1)N1CCN(C(c2ccccc2Cl)c2nnnn2Cc2cccs2)CC1 (configuration not stated),63%,44.9%,-23.5,-17.6
CC(C)Cc1ccc(C(C)C(N)=NCCc2ccccc2)cc1 (configuration not stated),97.4%,102%,100,99.2
Cc1cc(NC(c2cccnc2)c2ccc3cccnc3c2O)no1 (configuration not stated),63.9%,74%,59.7,94.9
O=C(O)c1cccc(COc2ccccc2Cl)c1,96.7%,87.5%,97,72.1
CS(=O)(=O)c1ccc(-c2cn3cc(C(=O)O)ccc3n2)cc1,82.1%,57.2%,71,66.8
COc1ccc(/C=C2\SC(=S)N(CCCC(=O)NNC(=O)c3ccccc3O)C2=O)cc1,89.6%,81.1%,23.4,43.3
Cc1ccc(-n2c(N)c(C(=O)Nc3c(C)n(C)n(-c4ccccc4)c3=O)c3nc4ccccc4nc32)cc1,52.5%,62.7%,89.4,83.7
O=C(NNC(=O)c1cccnc1SCc1cccc([N+](=O)[O-])c1)c1ccccn1,65.1%,56.6%,46.9,42.9
CN1CCC2(CC1)N=C(c1ccc(F)cc1)C(=S)N2C(=O)c1ccc(C(C)(C)C)cc1,102%,99%,98.7,68.4
COc1cc(CNCCCN2CCOCC2)cc(Br)c1OCc1ccc(Cl)cc1,99.2%,101%,100,99.1
COc1cccc(/C=N/NC(=O)c2ccc(-c3ccccc3)cc2)c1O,81%,79.7%,69.8,67.6
CCOC(=O)c1c(SCCN2CCCCC2)n(-c2ccccc2)c(=S)n(-c2ccccc2)c1=O,97.7%,102%,90.4,94.6
CCOc1ccc2nc(NC(=O)c3ccccn3)sc2c1,88%,83.6%,87.1,83.4
Cc1nc(SCC(=O)Nc2nc3ccccc3s2)c(C#N)c(C)c1C,95.4%,89%,97.8,97
O=C(NCCc1ccccc1)c1ccc2c(c1)OCCCO2,101%,102%,100,99.5

SMILES,inhibition (PEG-3 [1]),inhibition (PEG-3 [2]),inhibition (Rat fibroblasts (CREF) [3]) [%],inhibition (Rat fibroblasts (CREF) [4]) [%]
CC1CCN(c2ccc(-c3cccs3)nn2)CC1,90.2%,97.2%,96.1,96.2
O=c1c2ccccc2cnn1-c1nc2ccccc2[nH]1,98.4%,99.5%,101,100
COc1cc(NS(C)(=O)=O)ccc1Nc1c2ccccc2nc2ccccc12,102%,99.2%,86.1,95.2
COc1ccc(-c2cc3nc(C)n(N)c(=O)c3s2)cc1,99.2%,102%,99,98.9
O=C(COc1ccc(Cl)cc1Cl)Nc1ccccn1,94%,98.4%,101,99.7
CCCn1nc(C(=O)Nc2nc(-c3ccccn3)cs2)c2ccccc2c1=O,84.7%,80.4%,7.59,23.2
Cc1ccsc1/C=N/Nc1cccc(C(=O)O)c1,98.1%,88.9%,51.5,42.9
CCN(CC)S(=O)(=O)c1cccc(C(=O)N/N=C(\C)c2ccc(O)cc2O)c1,27.3%,69.6%,43.3,47.7
c1ccc(-c2nc(-c3ccccn3)no2)cc1,89.5%,91.1%,98,98.3
Clc1ccccc1/C=C/c1nc(-c2ccccn2)no1,87.3%,96.5%,89.2,76.1
Cc1cccc(C)c1NC(=O)c1nc(S(=O)(=O)Cc2ccccc2)ncc1Cl,102%,101%,99.2,99
O=C(Nc1nc2cc3c(cc2s1)OCCO3)c1ccco1,97.8%,95.5%,92.9,95.1
COc1cccc2nc3c(C(=O)NCCN(C)C)cccc3cc12,98.9%,101%,98,95.2
O=C(N/N=C/c1ccc(Cl)c([N+](=O)[O-])c1)c1cc(-c2ccc3c4c(cccc24)CC3)n[nH]1,"95.1% [run 1, dose range 1, at 50 µM]",93.6%,-4.6,4.99
COc1cc(OC)c2cc(C(=O)N/N=C/c3ccccc3O)[nH]c2c1,95.8%,95.1%,67.5,65.2
O=C1C(Cl)=C(Nc2ccccc2)C(=O)c2ccccc21,102%,101%,96.9,99.8
CN(C)c1ccc(/C=C/c2ccc3ccccc3n2)cc1,96.6%,96%,96.6,95.8
Cc1cc(C)c2c(N)c(C(=O)Nc3ncc(C)s3)sc2n1,90.9%,98.2%,99.2,98.9
C=CCn1c(C)cc(C(=O)COc2ccc(C)nc2[N+](=O)[O-])c1C,61.3%,43.4%,42.2,46.5
COC(=O)c1c(N)sc(C(=O)NCCc2ccccc2)c1C,101%,102%,93.6,92.9
COc1ccc(NC(=O)c2cc(-c3ccccn3)nc3ccccc23)cc1S(=O)(=O)N(C)C,56.4%,61.2%,-4.8,-6.75
Cc1ccc2nc(-c3ccc4c(c3)OCCO4)cn2c1,98.2%,99.6%,100,99.9
Oc1[nH]c2ccc(Br)cc2c1N=NC(=S)N1CCOCC1,102%,99%,30.5,99.1
Cc1ccc(/C=C2\SC(=S)N(CCCC(=O)Nc3ccccn3)C2=O)cc1,88%,94.2%,-11.8,-1.96
COc1cccc(-c2sc3ccccc3c2-c2ccc(OCCN(C)C)cc2)c1,99.6%,98.6%,98.7,99.3

SMILES,inhibition (PEG-3 [1]),inhibition (PEG-3 [2]),inhibition (Rat fibroblasts (CREF) [3]) [%],inhibition (Rat fibroblasts (CREF) [4]) [%]
Oc1c(Br)cc(Br)c2cccnc12,81.8%,71%,88.2,94.5
Cc1cc(C)c(C)c(S(=O)(=O)N2CCN(C(=O)c3cc(=O)[nH]c4ccccc34)CC2)c1C,82.1%,83.8%,34.6,90.5
CC(C)CC(=NNC(=O)c1ccncc1)c1cc(Cl)ccc1O,76.9%,"93.6% [run 2, dose range 1, at 50 µM]",73.9,81.7
Cc1ccc(C(=O)CN2C(=O)c3ccccc3S2(=O)=O)cc1,93.5%,92.4%,87.2,87.5
Cc1ccc(OCC(=O)c2cc(C)n(-c3ccccc3)c2C)c([N+](=O)[O-])n1,77.6%,74.5%,-20,-61.9
CCc1ccc(/C=C2\SC(=S)N(CCCC(=O)Nc3ccccn3)C2=O)cc1,92.7%,81%,-3.09,94.6
CCCOc1ccc2cc(-c3ccccn3)c(=O)oc2c1,93.5%,94.5%,96.1,95.4
Cc1nn(-c2nc3ccccc3[nH]2)c(=O)c2ccccc12,97.5%,96.4%,100,101
Cc1ccc(C(=O)Nc2cnc3ccccc3c2)cc1,91.5%,98%,83.4,77.7
N=c1n(CCN2CCCCC2)c2ccccc2n1CC(O)c1ccc(Cl)c(Cl)c1 (configuration not stated),99.3%,98.6%,100,99.7
Cc1ccccc1CNC(=O)C1CCCN(c2nnc(C)c3c(C)n(-c4ccccc4)nc23)C1 (configuration not stated),99%,101%,98.3,99.4
O=C(N/N=C/c1sc(N2CCOCC2)nc1-c1ccccc1)c1cccc(S(=O)(=O)N2CCCC2)c1,63.5%,53.5%,-19,87.5
CN1C/C(=C/c2ccccc2[N+](=O)[O-])C(=O)/C(=C\c2ccccc2[N+](=O)[O-])C1,101%,102%,71.1,95.6
O=C(CNCCC1=CCCCC1)Nc1ccc(N2CCCCCC2)cc1,102%,102%,99.4,100
O=C(CN1C(=O)c2ccccc2S1(=O)=O)c1ccc2c(c1)OCCO2,102%,101%,95.2,96
Cc1ccc2nc(C)cc(Nc3ccc([N+](=O)[O-])cc3)c2c1,102%,101%,98.1,98.9
CC(C)CC1C(=O)N(Cc2cn(Cc3ccco3)nn2)CCS(=O)(=O)N1Cc1ccc(-c2ccc(F)cc2)cc1 (configuration not stated),39%,30.4%,96.8,100
COc1ccc(-n2c(O)c(/C=N/Nc3nc(C)cc(C)n3)c3ccccc3c2=O)cc1OC,57.2%,63.9%,80.4,68.5
CCc1ccc(/C=C2\SC(=S)N(CCCC(=O)NC3=NCCS3)C2=O)cc1,96%,77.5%,0.087,7.65
COc1ccc(CCN2C(=O)C=CC2=O)cc1OC,102%,101%,99.5,98.6
CCCN1C=CC(=C2C(=O)c3ccccc3C2=O)C=C1,102%,98.2%,100,100
Cc1cc(C)c2sc(NNC(=O)c3ccc(S(=O)(=O)N4CCc5ccccc5C4)cc3)nc2c1,84.2%,94.7%,53.3,25.5
O=c1cc(-c2ccc(O)cc2)oc2ccc3ccccc3c12,99.4%,101%,98.1,97.1
CCCC(=O)NC(c1ccccc1)c1ccc2cccnc2c1O (configuration not stated),36.8%,"71% [run 2, dose range 1, at 25 µM]",59,44.9
